Potency data for 20 compounds are collected here from PubChem BioAssay (NCATS).

Assay [1] is described as follows: NS1 protein of Zika virus - qHTS assay to identify small molecule inhibitors in human HEK 293 cells (AID 1347053). Also: series mostly up to about 46 µM; nearly all actives have a fitted effect of over 55% in size. In a few lines:
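Inhibition of NS1 expression was scored in HEK 293 cells given compound 1 h ahead of MR766 virus (MOI = 0.5). Following 24 h at 37 C, two anti-NS1 antibodies generated a TR-FRET signal, scaled between uninfected and infected controls.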
(In qHTS, concentration-response curves come from the screen itself.)

Assay [2] is described as follows: qHTS of pediatric cancer cell lines to identify multiple opportunities for drug repurposing: Primary screen for TC32 cells (AID 1347089). Also: nearly all actives have a fitted effect of over 60% in size. The method in brief:
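Measured quantity: luminescence from CellTiter-Glo, reflecting metabolically active TC32 cells following 48 h of compound. Curves came straight from multi-point titrations, with 8 or 11 points in primary and 11 in confirmatory screening.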

The nature of assay [3]: qHTS of pediatric cancer cell lines to identify multiple opportunities for drug repurposing: Primary screen for DAOY cells (AID 1347090). Also: nearly all actives have a fitted effect of over 55% in size. Also: potency is read from the fitted curve at half-maximal effect. In a few lines: (§1)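 Viability measured as metabolically active cells via CellTiter-Glo luminescence following 48 hours of compound exposure, 11-point dilutions in confirmatory testing. 500-1,000 cells/well plated 5 hours before dosing; controls were DMSO and 2.3 µM bortezomib.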

Assay [4] can be described thus: qHTS of pediatric cancer cell lines to identify multiple opportunities for drug repurposing: Primary screen for A673 cells (AID 1347092). Also: nearly all actives have a fitted effect of over 45% in size. In a few lines: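 Cells are plated, rested 5 h, dosed by pintool, incubated 48 h, then lysed with CellTiter-Glo and read by luminescence. DMSO is the neutral control; bortezomib at 2.3 uM final is the positive control.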
A short description of assay [5]: qHTS of pediatric cancer cell lines to identify multiple opportunities for drug repurposing: Primary screen for BT-37 cells (AID 1347094). Also: potency is read from the fitted curve at half-maximal effect. In a few lines:
(§2)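 CRCs from 8- or 11-point titrations (lowest final 0.59 nM NPC, 0.78 nM MIPE). Cell viability: CellTiter-Glo after 48 h incubation, 15 min room-temperature development, luminescence imaging.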

The nature of assay [6]: qHTS of pediatric cancer cell lines to identify multiple opportunities for drug repurposing: Primary screen for U-2 OS cells (AID 1347096). Also: nearly all actives have a fitted effect of over 50% in size. The method in brief:
(§3)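 Viability after 48 h compound treatment at 37C, 500-1,000 cells/well, read as ATP luminescence with CellTiter-Glo. Primary screens used 11-point (MIPE, 0.78 nM-46 µM) or 8-point (NPC, 0.59 nM-46 µM) final concentrations; follow-up screens used 11-point dilutions.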

The nature of assay [7]: qHTS of pediatric cancer cell lines to identify multiple opportunities for drug repurposing: Primary screen for BT-12 cells (AID 1347101). Also: nearly all actives have a fitted effect of over 25% in size. Also: potency is read from the fitted curve at half-maximal effect. In a few lines:
(§4)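 Cells (500-1,000/well) rested 5 h, then received compounds for 48 h; metabolically active cells were measured by CellTiter-Glo luminescence. Final concentrations spanned up to 46 µM (MIPE, 11-point) or 0.59 nM-46 µM (NPC, 8-point) in primary screens, 11-point in follow-ups.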

Assay [8] in a line: qHTS of pediatric cancer cell lines to identify multiple opportunities for drug repurposing: Primary screen for Rh18 cells (AID 1347102). Also: nearly all actives have a fitted effect of over 65% in size. Also: potency is read from the fitted curve at half-maximal effect. In a few lines:
as §3

Assay [9] can be described thus: qHTS of pediatric cancer cell lines to identify multiple opportunities for drug repurposing: Primary screen for RD cells (AID 1347104). Also: nearly all actives have a fitted effect of over 55% in size. Also: potency is read from the fitted curve at half-maximal effect. The method in brief: as §2
Assay [10] is described as follows: qHTS of pediatric cancer cell lines to identify multiple opportunities for drug repurposing: Primary screen for NB-EBc1 cells (AID 1347095). Also: potency is read from the fitted curve at half-maximal effect. In a few lines:
as §2

Assay [11] in a line: qHTS of pediatric cancer cell lines to identify multiple opportunities for drug repurposing: Primary screen for Saos-2 cells (AID 1347097). Also: nearly all actives have a fitted effect of over 40% in size. Also: potency is read from the fitted curve at half-maximal effect. The method in brief: as §2
Assay [12] in a line: qHTS of pediatric cancer cell lines to identify multiple opportunities for drug repurposing: Primary screen for SK-N-SH cells (AID 1347098). Also: nearly all actives have a fitted effect of over 65% in size. Also: potency is read from the fitted curve at half-maximal effect. The method in brief:
as §4

Assay [13] in a line: qHTS of pediatric cancer cell lines to identify multiple opportunities for drug repurposing: Primary screen for NB1643 cells (AID 1347099). Also: nearly all actives have a fitted effect of over 50% in size. Also: potency is read from the fitted curve at half-maximal effect. In a few lines:
as §2

A short description of assay [14]: qHTS of pediatric cancer cell lines to identify multiple opportunities for drug repurposing: Primary screen for LAN-5 cells (AID 1347100). Also: potency is read from the fitted curve at half-maximal effect. In a few lines:
as §3

A short description of assay [15]: qHTS of pediatric cancer cell lines to identify multiple opportunities for drug repurposing: Primary screen for OHS-50 cells (AID 1347103). Also: nearly all actives have a fitted effect of over 40% in size. Also: potency is read from the fitted curve at half-maximal effect. The method in brief:
as §4

Assay [16] in a line: qHTS of pediatric cancer cell lines to identify multiple opportunities for drug repurposing: Primary screen for SJ-GBM2 cells (AID 1347091). Also: potency is read from the fitted curve at half-maximal effect. The method in brief: as §1
Assay [17] can be described thus: qHTS of pediatric cancer cell lines to identify multiple opportunities for drug repurposing: Primary screen for SK-N-MC cells (AID 1347093). Also: potency is read from the fitted curve at half-maximal effect. In a few lines: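 Metabolically active cells were quantified by ATP-dependent luminescence (CellTiter-Glo, 15 min at room temperature) following 48 h treatment. Cells had been plated at 500-1,000 per well and settled for 5 h beforehand.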

Inconclusive results are not listed. Active and inactive are the calls of the source. Calls follow the shape of the dose curve; as a rule, active = well fitted curve in the direction sought with a large enough effect; inconclusive = small, poorly fitted or top-dose-only effect, or another doubt; inactive = no such curve, though single readings can be large; an effect the other way counts as inactive or inconclusive.

For the compound `Oc1c(Cl)cc(Cl)cc1Sc1cc(Cl)cc(Cl)c1O`, the Potency result in [1], in assay [2], in [3], in assay [4], in assay [5] and in assay [6] was “inactive” throughout. Moreover, the Potency entry in assay [7], in [8] and in assay [9] was “inactive” in each case.

`COc1cccc(CCc2ccccc2OCC(CN(C)C)OC(=O)CCC(=O)O)c1` (centres undefined): the Potency entry in [1], in [2], in assay [3], in [5], in [10] and in [6] was “inactive” in each case. The Potency result in [11] and in assay [13] was “inactive” in each case. Besides, in assay [12], the Potency is 17.2 µM (active).

On to `COc1cc2c(cc1OC)C(C(C(=O)N(CCc1ccc(OC)c(OC)c1OC)CCc1ccc(OC)c(OC)c1OC)c1ccccc1)=NCC2` (centres undefined), for which the Potency entry in [1], in assay [2], in [3], in assay [4], in [10] and in [11] was “inactive” in each case. The Potency result in assay [12], in assay [13], in assay [14], in assay [8] and in assay [9] was “inactive” in each case.

Turning to `C#C[C@]1(O)CC[C@H]2[C@@H]3CCc4cc(OC5CCCC5)ccc4[C@H]3CC[C@@]21C`, the Potency entry in assay [1], in assay [2] and in assay [10] was “inactive” each time. Moreover, the Potency in [12] was 17.2 µM (active); in [15], 19.5 µM (active).

Regarding `CCN(CC)C(=O)N1CCN(C)CC1`, the Potency result in assay [1], in assay [3], in assay [16], in assay [4], in [17] and in assay [5] was “inactive” in each case. In addition, the Potency entry in assay [10], in assay [6], in [11], in [12], in assay [14] and in assay [7] was “inactive” in each case. Besides, the Potency result in assay [8], in assay [15] and in assay [9] was “inactive” each time.

Consider `CC(C)(C(=O)c1cccnc1)c1cccnc1`, for which the Potency result in assay [1], in [3], in [16], in assay [4], in assay [17] and in assay [5] was “inactive” each time. For the same compound, the Potency result in assay [10], in assay [6], in assay [12], in assay [13], in assay [7] and in assay [8] was “inactive” in each case. For the same compound, in assay [9], the Potency entry was “inactive”.

With `COc1ccc(OC)c(C(O)CNC(=O)CN)c1` (centres undefined), the Potency entry in [1], in assay [3], in [4], in [17], in assay [5] and in assay [10] was “inactive” throughout. The Potency result in assay [6], in [11], in assay [12], in [13], in assay [14] and in [7] was “inactive” each time. Also, the Potency result in [8], in assay [15] and in assay [9] was “inactive” in each case.

For `CCCCCCCCCCCCCCCCOP(=O)([O-])OCC[N+](C)(C)C`, the Potency result in assay [1], in assay [3], in [5], in [6], in assay [11] and in assay [7] was “inactive” in each case. In addition, the Potency entry in assay [8] was “inactive”. Moreover, the Potency is 8.41 µM (active) in assay [16], 6.68 µM (active) in assay [17] and 13.7 µM (active) in assay [12].

Turning to `COc1c2occc2c(OC)c2c(=O)cc(C)oc12`, the Potency result in assay [1], in assay [3], in assay [16], in [4], in [17] and in assay [5] was “inactive” in each case. In addition, the Potency result in assay [10], in [6], in [11], in assay [12], in [7] and in assay [8] was “inactive” each time. In addition, the Potency result in [15] is “inactive”.

For `Nc1ccc(C(=O)Nc2ccccc2N)cc1`, the Potency entry in [1] was “inactive”. The Potency in assay [3] is 16.8 µM (active); in assay [16], 13.3 µM (active); in assay [17], 3.76 µM (active); in assay [5] it was 17.4 µM (active); in assay [14], 6.68 µM (active); in assay [8], 16.8 µM (active).

Consider `CN1[C@@H]2CC[C@H]1CC(OC(=O)c1c[nH]c3ccccc13)C2` (some centres undefined), for which the Potency entry in [1], in assay [3], in [16], in [4], in [5] and in [6] was “inactive” each time. Moreover, the Potency result in assay [11], in [13], in assay [7], in [8], in assay [15] and in [9] was “inactive” each time.

On to `Clc1ccc2c(c1)CCc1cccnc1C2=C1CCNCC1`, for which the Potency result in assay [1], in assay [3], in assay [17], in assay [5], in assay [10] and in assay [6] was “inactive” each time. Further, the Potency entry in [13] is “inactive”.

For `CCOc1ccc(Cc2nccc3cc(OCC)c(OCC)cc23)cc1OCC`, the Potency entry in assay [1] and in assay [16] was “inactive” each time. Also, the Potency is 21.1 µM (active) in [3] and 6.17 µM (active) in assay [7].

For `CC(C)(C)NC(=O)[C@@H]1CN(Cc2cccnc2)CCN1C[C@@H](O)C[C@@H](Cc1ccccc1)C(=O)N[C@H]1c2ccccc2C[C@H]1O`, the Potency entry in assay [1], in [3], in [16], in [4], in [5] and in assay [10] was “inactive” throughout. For the same compound, the Potency entry in assay [6], in assay [11], in assay [12], in assay [13], in [14] and in assay [7] was “inactive” throughout. The Potency entry in assay [8] and in [15] was “inactive” in each case.

On to `CC(=O)O[C@]1(C(C)=O)CC[C@H]2[C@@H]3C[C@H](C)C4=CC(=O)CC[C@]4(C)[C@H]3CC[C@@]21C`, for which the Potency entry in assay [1], in assay [3], in assay [5], in assay [10], in assay [6] and in [13] was “inactive” throughout. In addition, the Potency entry in assay [8] was “inactive”. In addition, the Potency in assay [17] was 33.5 µM (active).

For `O=c1ccc2ccccc2o1`, the Potency result in assay [1], in assay [3], in [16], in assay [4], in assay [17] and in assay [5] was “inactive” in each case. In addition, the Potency entry in assay [6], in [11], in [12], in assay [13], in assay [14] and in assay [7] was “inactive” each time. In addition, the Potency entry in [8], in assay [15] and in assay [9] was “inactive” each time.

In the case of `C#C[C@]1(O)CC[C@H]2[C@@H]3CCC4=CC(=O)CC[C@@H]4[C@H]3CC[C@@]21C`, the Potency entry in assay [1], in assay [3], in assay [16], in assay [4], in assay [17] and in assay [5] was “inactive” throughout. Further, the Potency entry in assay [6], in assay [11], in [12], in assay [13], in assay [14] and in assay [7] was “inactive” throughout. Besides, the Potency entry in assay [8], in assay [15] and in [9] was “inactive” in each case.

Regarding `Oc1ccc(Cl)cc1Sc1cc(Cl)ccc1O`, the Potency result in [1] and in assay [6] was “inactive” throughout. For the same compound, the Potency in [3] is 21.1 µM (active); in [16], 13.3 µM (active); in [5] it was 21.9 µM (active); in assay [10] it was 15 µM (active); in assay [11], 15 µM (active); in [13], 18.8 µM (active). Besides, the figures for the Potency in [14], in [7] and in [9] were 18.8 µM (active), 19.5 µM (active) and 23.7 µM (active), respectively.

Regarding `CC(=O)N(O)CCCCCNC(=O)CCC(=O)N(O)CCCCCNC(=O)CCC(=O)N(O)CCCCCN`, the Potency entry in assay [1], in assay [4], in [6] and in [11] was “inactive” each time. Besides, the Potency in assay [3] is 8.41 µM (active); in assay [5], 12.3 µM (active); in assay [12] it was 5.45 µM (active); in assay [7], 12.3 µM (active); in [15], 13.8 µM (active).

Turning to `CO/N=C1\CN(c2nc3c(cc2F)c(=O)c(C(=O)O)cn3C2CC2)CC1CN` (centres undefined), the Potency result in assay [1], in assay [3], in assay [16], in [4], in assay [17] and in assay [5] was “inactive” in each case. Further, the Potency result in assay [6], in assay [11], in assay [12], in assay [13], in [8] and in assay [9] was “inactive” in each case.
